# Laboratory results reported in the supplement of paper PMC12282887.
# ± gives the standard deviation of the averaged measurements.
# Assays:
# Experiment in all cases: promoter activity interaction Z-score (Lux/OD deviation from empty-vector control); higher = stronger promoter induction by the compound
# [1] = tested on: E. coli BW25113 acrABp lux reporter
# Procedure, shortened: (§1)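 E. coli BW25113 (wild type or marA, soxS or rob deletion) carrying low-copy luxCDABE promoter reporters grew in 40 µl LB Lennox in 384-well plates at 37°C. Each compound was tested at four 1:2 dilutions in biological duplicates. OD600 and luminescence were read every 30 min for 12 h. Areas were taken over 0–8 h (wild type) or 1–9 h (mutants), and wells below 10% of median growth area were removed. The score is the Z-transformed residual of growth-normalised luminescence fitted against the empty-vector control.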
# [2] = tested on: E. coli BW25113 micFp lux reporter
# Procedure, shortened: as §1
# [3] = tested on: E. coli BW25113 ompFp lux reporter
# Procedure, shortened: as §1
# [4] = tested on: E. coli BW25113 robp lux reporter
# Procedure, shortened: as §1
# [5] = tested on: E. coli BW25113 soxSp lux reporter
# Procedure, shortened: as §1
# [6] = tested on: E. coli BW25113 tolCp lux reporter
# Procedure, shortened: as §1
# [7] = 18.1 µg/ml, genetic background: wild type
# [8] = 18.1 µg/ml, genetic background: ΔmarA
# [9] = 18.1 µg/ml, genetic background: Δrob
# [10] = 18.1 µg/ml, genetic background: ΔsoxS
# [11] = 36.3 µg/ml, genetic background: wild type
# [12] = 36.3 µg/ml, genetic background: ΔmarA
# [13] = 36.3 µg/ml, genetic background: Δrob
# [14] = 36.3 µg/ml, genetic background: ΔsoxS
# [15] = 72.6 µg/ml, genetic background: wild type
# [16] = 72.6 µg/ml, genetic background: ΔmarA
# [17] = 72.6 µg/ml, genetic background: Δrob
# [18] = 72.6 µg/ml, genetic background: ΔsoxS
# [19] = 145.1 µg/ml, genetic background: wild type
# [20] = 145.1 µg/ml, genetic background: ΔmarA
# [21] = 145.1 µg/ml, genetic background: Δrob
# [22] = 145.1 µg/ml, genetic background: ΔsoxS
structure (smiles),measurement,setting,value
Oc1cc(O)c2c(c1)O[C@@H](c1ccc(O)c(O)c1)[C@H](O)C2 [Catechin],promoter activity interaction Z-score,[1]; [7],0.118 ± 0.17
same,promoter activity interaction Z-score,[1]; [8],-0.352 ± 0.15
same,promoter activity interaction Z-score,[1]; [9],0.3299 ± 0.003
same,promoter activity interaction Z-score,[1]; [10],-0.306 ± 0.42
same,promoter activity interaction Z-score,[1]; [11],0.149 ± 0.084
same,promoter activity interaction Z-score,[1]; [12],-1.14 ± 0.28
same,promoter activity interaction Z-score,[1]; [13],0.394 ± 0.14
same,promoter activity interaction Z-score,[1]; [14],-0.191 ± 0.27
same,promoter activity interaction Z-score,[1]; [15],-0.243 ± 0.23
same,promoter activity interaction Z-score,[1]; [16],-0.35 ± 0.0073
same,promoter activity interaction Z-score,[1]; [17],0.0378 ± 0.18
same,promoter activity interaction Z-score,[1]; [18],-0.0752 ± 0.23
same,promoter activity interaction Z-score,[1]; [19],-0.205 ± 0.27
same,promoter activity interaction Z-score,[1]; [20],-0.135 ± 0.26
same,promoter activity interaction Z-score,[1]; [21],0.0277 ± 0.083
same,promoter activity interaction Z-score,[1]; [22],-0.364 ± 0.16
same,promoter activity interaction Z-score,[2]; [7],-0.45 ± 0.11
same,promoter activity interaction Z-score,[2]; [8],-0.0948 ± 0.022
same,promoter activity interaction Z-score,[2]; [9],-0.0243 ± 0.03
same,promoter activity interaction Z-score,[2]; [10],-0.43 ± 0.036
same,promoter activity interaction Z-score,[2]; [11],-0.372 ± 0.21
same,promoter activity interaction Z-score,[2]; [12],-0.115 ± 0.1
same,promoter activity interaction Z-score,[2]; [13],-0.0591 ± 0.057
same,promoter activity interaction Z-score,[2]; [14],-0.4729 ± 0.00069
same,promoter activity interaction Z-score,[2]; [15],-0.209 ± 0.095
same,promoter activity interaction Z-score,[2]; [16],-0.0545 ± 0.022
same,promoter activity interaction Z-score,[2]; [17],-0.0723 ± 0.19
same,promoter activity interaction Z-score,[2]; [18],-0.295 ± 0.12
same,promoter activity interaction Z-score,[2]; [19],-0.569 ± 0.15
same,promoter activity interaction Z-score,[2]; [20],-0.0791 ± 0.1
same,promoter activity interaction Z-score,[2]; [21],-0.0881 ± 0.0077
same,promoter activity interaction Z-score,[2]; [22],-0.263 ± 0.028
same,promoter activity interaction Z-score,[3]; [7],0.365 ± 0.41
same,promoter activity interaction Z-score,[3]; [8],-0.591 ± 0.23
same,promoter activity interaction Z-score,[3]; [9],-0.0407 ± 0.17
same,promoter activity interaction Z-score,[3]; [10],-0.757 ± 0.35
same,promoter activity interaction Z-score,[3]; [11],0.374 ± 0.65
same,promoter activity interaction Z-score,[3]; [12],-0.588 ± 0.15
same,promoter activity interaction Z-score,[3]; [13],0.0282 ± 0.096
same,promoter activity interaction Z-score,[3]; [14],-0.571 ± 0.38
same,promoter activity interaction Z-score,[3]; [15],0.326 ± 0.55
same,promoter activity interaction Z-score,[3]; [16],-0.202 ± 0.48
same,promoter activity interaction Z-score,[3]; [17],-0.391 ± 0.39
same,promoter activity interaction Z-score,[3]; [18],-0.391 ± 0.094
same,promoter activity interaction Z-score,[3]; [19],-0.0294 ± 0.93
same,promoter activity interaction Z-score,[3]; [20],-0.395 ± 0.18
same,promoter activity interaction Z-score,[3]; [21],0.079 ± 0.47
same,promoter activity interaction Z-score,[3]; [22],-0.14 ± 0.27
same,promoter activity interaction Z-score,[4]; [7],1.06 ± 0.79
same,promoter activity interaction Z-score,[4]; [8],-0.456 ± 0.041
same,promoter activity interaction Z-score,[4]; [9],0.533 ± 0.081
same,promoter activity interaction Z-score,[4]; [10],0.443 ± 0.12
same,promoter activity interaction Z-score,[4]; [11],0.0214 ± 0.94
same,promoter activity interaction Z-score,[4]; [12],-0.758 ± 0.23
same,promoter activity interaction Z-score,[4]; [13],0.0934 ± 0.32
same,promoter activity interaction Z-score,[4]; [14],0.783 ± 1.1
same,promoter activity interaction Z-score,[4]; [15],0.124 ± 0.48
same,promoter activity interaction Z-score,[4]; [16],-0.279 ± 0.31
same,promoter activity interaction Z-score,[4]; [17],-0.125 ± 0.14
same,promoter activity interaction Z-score,[4]; [18],-0.0104 ± 0.026
same,promoter activity interaction Z-score,[4]; [19],0.00344 ± 0.46
same,promoter activity interaction Z-score,[4]; [20],0.234 ± 0.22
same,promoter activity interaction Z-score,[4]; [21],-0.253 ± 0.025
same,promoter activity interaction Z-score,[4]; [22],0.154 ± 0.41
same,promoter activity interaction Z-score,[5]; [7],-0.0785 ± 0.09
same,promoter activity interaction Z-score,[5]; [8],0.187 ± 0.029
same,promoter activity interaction Z-score,[5]; [9],0.051 ± 0.17
same,promoter activity interaction Z-score,[5]; [10],-0.175 ± 0.061
same,promoter activity interaction Z-score,[5]; [11],-0.0143 ± 0.021
same,promoter activity interaction Z-score,[5]; [12],0.127 ± 0.097
same,promoter activity interaction Z-score,[5]; [13],0.055 ± 0.095
same,promoter activity interaction Z-score,[5]; [14],-0.0693 ± 0.098
same,promoter activity interaction Z-score,[5]; [15],-0.0515 ± 0.13
same,promoter activity interaction Z-score,[5]; [16],0.0702 ± 0.24
same,promoter activity interaction Z-score,[5]; [17],0.012 ± 0.11
same,promoter activity interaction Z-score,[5]; [18],-0.155 ± 0.42
same,promoter activity interaction Z-score,[5]; [19],-0.342 ± 0.028
same,promoter activity interaction Z-score,[5]; [20],-0.0381 ± 0.14
same,promoter activity interaction Z-score,[5]; [21],-0.122 ± 0.12
same,promoter activity interaction Z-score,[5]; [22],-0.346 ± 0.37
same,promoter activity interaction Z-score,[6]; [7],0.35 ± 1.1
same,promoter activity interaction Z-score,[6]; [8],0.209 ± 0.5
same,promoter activity interaction Z-score,[6]; [9],0.0748 ± 1.2
same,promoter activity interaction Z-score,[6]; [10],-0.253 ± 0.35
same,promoter activity interaction Z-score,[6]; [11],-0.149 ± 0.74
same,promoter activity interaction Z-score,[6]; [12],-0.0811 ± 0.12
same,promoter activity interaction Z-score,[6]; [13],0.0597 ± 0.79
same,promoter activity interaction Z-score,[6]; [14],-0.531 ± 0.23
same,promoter activity interaction Z-score,[6]; [15],-0.323 ± 0.58
same,promoter activity interaction Z-score,[6]; [16],0.371 ± 0.19
same,promoter activity interaction Z-score,[6]; [17],-0.107 ± 0.25
same,promoter activity interaction Z-score,[6]; [18],-0.249 ± 0.24
same,promoter activity interaction Z-score,[6]; [19],-0.897 ± 0.36
same,promoter activity interaction Z-score,[6]; [20],0.397 ± 0.58
same,promoter activity interaction Z-score,[6]; [21],0.104 ± 0.68
same,promoter activity interaction Z-score,[6]; [22],0.637 ± 0.9
